Laboratory results as given in ChEMBL document CHEMBL4513216, “Probing the Open Global Health Chemical Diversity Library for Multistage-Active Starting Points for Next-Generation Antimalarials” (ACS Infect Dis, 2020).
Out of some 69,000 compounds screened, about 8,600 (12%) showed an effect of 50% or more. Many of the other results were omitted from the sample, so strong results are more common in it than they were.

Each molecule was assayed on Plasmodium berghei (assay: Screen against P. berghei liver stage (PbLuc), transformed with Luciferase, at 10uM). Details: tested at 10 uM.
Type: functional, HepG2
`COc1ccccc1Cc1cncc(N2CC(C(=O)O)C2)n1` was tested, and the INHIBITION was 10%. In the case of `CCOc1ncccc1NC(=O)N1CCCCCC1`, the INHIBITION is reported as 22.3%. For `CC(C)N1C(=O)CN(CCCO)CC1(C)C`, the INHIBITION was -23%. For `Cc1cccc(C(=O)N2CC[C@@H]3CN(c4ncccn4)CCO[C@@H]3C2)c1`, the INHIBITION was 4.27%. For `COc1ccccc1OC(C)CNC(=O)c1cnc[nH]1` (stereo not given), the INHIBITION was -15.5%. With `COc1ccc(CNC2CCN(CCc3ccncc3)CC2)cc1O` the INHIBITION was -4.86%. For `CCOCCN1CCN(CC(O)c2ccc(OC)cc2)CC1` (stereo not given), the INHIBITION was -9.39%. `CC(C)NC(=O)N1C[C@@H]2C[C@H](C(=O)N3CCCC3)[C@H](C1)O2` showed an INHIBITION of 43.9%. `Cn1ccnc1C1CCCN(C(=O)c2ccc3nccnc3c2)C1` (stereo not given) was tested, and the INHIBITION was 6.11%. In the case of `Cc1nc(CCN(C)C(=O)CN2C(=O)OC[C@@H]2c2ccccc2)no1`, the INHIBITION is reported as 44.3%. Work on `COc1c(CNC2CCc3cc(Cl)ccc32)c(C)nn1C` (stereo not given) yielded an INHIBITION of 59%. For `COc1cc(C)c(S(=O)(=O)CC(=O)N(C)C(C)C)cc1OC`, the INHIBITION was 11.5%. `CO[C@@H]1CC[C@H]2[C@H]1OCCN2C(=O)C1CCOCC1` was tested, and the INHIBITION was 33%. `CCCn1nc(C(=O)N(C)Cc2cnn(C)c2)ccc1=O` gave an INHIBITION of 48.7%. With `CCN1CCN(CC(O)c2ccc(OC(F)(F)F)cc2)CC1` (stereo not given) the INHIBITION was 56.1%. `CC(=O)N1CCCN(C(=O)NCCNc2ccccn2)CC1` showed an INHIBITION of 16.533%. Work on `CC(CN1CCCC1=O)NC(=O)c1ccc(-c2ccco2)[nH]c1=O` (stereo not given) yielded an INHIBITION of 16.6%. Work on `Cc1c(C2N3CC4(C)CN2CC(C)(C3)C4=O)[nH]c(=O)[nH]c1=O` (stereo not given) yielded an INHIBITION of 46.6%. In the case of `CNc1cncc(C2CCCN2C(=O)c2ccc3nc(C)[nH]c3c2)n1` (stereo not given), the INHIBITION is reported as 2.6%. Work on `COC1COC2(CCN(S(=O)(=O)c3ccc(F)cc3)CC2)C1` (stereo not given) yielded an INHIBITION of 32.1%. `O=C(O)c1ccccc1C1CCN(C2CCN(c3ccccc3)CC2)C1` (stereo not given) was tested, and the INHIBITION was 35.1%. Molecule `CC(C)(N)C(=O)N1CCCC1c1cncc(Oc2ccccc2)n1` (stereo not given) has an INHIBITION of 26.3%. Molecule `COc1ccnc(N2CCC3(CCCN(CC4CC4)C3=O)C2)n1` (stereo not given) has an INHIBITION of 30.3%. In the case of `COc1ccc(C(C)Nc2cnn(C)c(=O)c2Cl)cc1OC` (stereo not given), the INHIBITION is reported as 68.9%. `COCCN1CCC(NCc2cccc(C)c2)C1` (stereo not given) gave an INHIBITION of 15.6%. Work on `Cc1noc(C)c1CN1CCN(Cc2nc(C3CC3)no2)CC1` yielded an INHIBITION of 72.2%. Molecule `CCCn1cc(-c2cc(-c3cc(CC)n[nH]3)c(C#N)c(N)n2)c(C)n1` has an INHIBITION of 64.5%. `CC(C)(C)CN1CC(COc2ccccc2)Oc2ccncc2S1(=O)=O` (stereo not given) gave an INHIBITION of 59.3%. In the case of `Cn1cc(Cl)cc1C(=O)N1CCN(Cc2cccs2)CC1`, the INHIBITION is reported as -13.575%. With `CNS(=O)(=O)c1ccc(CNC(=O)Nc2cc(C)on2)s1` the INHIBITION was 24.3%. Molecule `CN1CCCN(C(=O)NCc2cccnc2-n2cccn2)CC1` has an INHIBITION of 52.3%. For `Cc1cnn(CC(C)Nc2cnc3ccccc3n2)c1` (stereo not given), the INHIBITION was -26.8%. `CC(C)c1nc2c(n1C)CCN(CC(=O)Nc1nncs1)C2` showed an INHIBITION of -12.2%. `Cc1ccccc1N1CC2(CCN(Cc3nccn3C)C2)CC1=O` (stereo not given) showed an INHIBITION of 25.2%. With `O=C1NC2(CCNCC2)CC1c1cccnc1` (stereo not given) the INHIBITION was 52.3%. `Cc1cc(C[S+]([O-])Cc2ccccc2F)on1` (stereo not given) gave an INHIBITION of 10.1%. Work on `O=C(CC1CC1)N[C@@H]1CN(Cc2nccs2)C[C@@H]2CCCO[C@@H]21` yielded an INHIBITION of 29%. In the case of `CC(=O)NCCNC(=O)Nc1cccc(Cl)c1SC(F)F`, the INHIBITION is reported as 46.4%. Molecule `COCc1cccc(CNc2cnn(C(C)(C)C)c(=O)c2Cl)c1` has an INHIBITION of 70.6%. `COc1ccc(C2CCCN2S(=O)(=O)c2cc(F)ccc2F)cc1` (stereo not given) showed an INHIBITION of 62.6%. `Cc1cn2c(n1)CCC(NC(=O)c1[nH]ncc1Br)C2` (stereo not given) gave an INHIBITION of 40%. With `CNC(=O)Cc1ccc(NC(=O)NCC(C)c2ncc(C)s2)cc1` (stereo not given) the INHIBITION was 14.8%. `OC1(CNCCc2nc3c(s2)CCCC3)CCNC1` (stereo not given) showed an INHIBITION of -41.6%. Work on `CCN(CC)C(CNCc1ccc(OC)c(F)c1)c1ccco1` (stereo not given) yielded an INHIBITION of -75%. With `CCCNC(=O)N1CCC(c2nnc(Cn3cccn3)n2C2CC2)CC1` the INHIBITION was -50.7%. `c1ccc(-c2ncn(CCCN3CCOCC3)c2-c2ccncc2)cc1` showed an INHIBITION of 55.4%. `CO[C@@H]1CCN(S(=O)(=O)c2cn(C)cn2)[C@H]1Cc1cnn(C)c1` was tested, and the INHIBITION was 49.1%. `Cc1cc(C(=O)NCc2ccco2)nn1C` was tested, and the INHIBITION was 10.075%. With `OCC1CCCN1c1cc(NCCc2ccsc2)ncn1` (stereo not given) the INHIBITION was 66.3%. For `CCc1nc2ccccc2c(=O)n1CC1(O)CCN(CC(=O)OC)CC1`, the INHIBITION was 13.5%. For `O=C(Cc1ccon1)N1CCc2cc(Br)sc2C1`, the INHIBITION was -28.9%. For `Cc1noc(C)c1CN1CCc2ncnc(-c3ccc(F)cc3)c2CC1`, the INHIBITION was 67.5%. `O=C(Nc1ccc(Cl)cn1)C1CCCN(Cc2ccccn2)C1` (stereo not given) was tested, and the INHIBITION was 15.7%. Work on `Cc1cc(NS(=O)(=O)c2ccccc2F)ccc1-n1cccc1C(=O)O` yielded an INHIBITION of -19.7%. Molecule `CC(Nc1cnn(C)c(=O)c1Cl)c1ccc(F)cc1` (stereo not given) has an INHIBITION of 65.9%. Molecule `O=C(Cn1ncc(N2CCCC2)cc1=O)Nc1ccc2nccnc2c1` has an INHIBITION of 6.69%. Work on `CC(C)Nc1nc2c(cc1C(=O)NCC1CC1)CCNCC2` yielded an INHIBITION of 32.7%. Molecule `Cc1nn(C)c2ncc(NC(=O)N3CCNC(=O)C3)cc12` has an INHIBITION of -38%. `Cc1nc(CNC(=O)NC(C)c2ccc3c(c2)OCCCO3)cs1` (stereo not given) was tested, and the INHIBITION was 1.04%. Molecule `CC(=O)N1CCOC2(CCN(C(=O)C3CC3)CC2)C1` has an INHIBITION of 85.6%. For `CC(=O)N[C@@H]1CN(C(=O)CC2CCOCC2)C[C@H]1O`, the INHIBITION was -5.8%. In the case of `Cc1ccc(CN(C)C(=O)CN2CCOC(Cn3cccn3)C2)o1` (stereo not given), the INHIBITION is reported as 11.6%. `O=C(c1ccc(Cl)o1)N1CCCC1c1nnc2n1CCCCC2` (stereo not given) showed an INHIBITION of 29.8%. Work on `Cc1nc(CN2C(=O)C[C@H]3[C@H]2CCN3C2CCOC2)cs1` (stereo not given in full) yielded an INHIBITION of -43.1%. `CC(C)N1CCc2[nH]nc(C(=O)N3CCN(C)CC3)c2C1` gave an INHIBITION of 1.34%. `OCCc1ccccc1-n1ccnc1-c1cn(C2CCNCC2)nn1` showed an INHIBITION of 51.2%. `COc1ccc(-n2cccn2)c(CN2CCOCC(CN(C)C)C2)c1` (stereo not given) was tested, and the INHIBITION was 15.2%. Work on `Cc1c(NC(=O)c2cccc(Br)c2)c(C(=O)N(C)C)nn1C` yielded an INHIBITION of 45.8%. With `Cc1c(Cl)cc(C(=O)N(CCO)Cc2nccn2C)cc1Cl` the INHIBITION was -8.47%. `O=C(Cc1ccccc1)N1CCC2(CC1)COCCN2CC1CC1` gave an INHIBITION of 6.6%. With `COc1c(Br)c(CC2CC(CO)=NO2)c(OC)c2c1OCO2` (stereo not given) the INHIBITION was 22.6%. `O=C(CN1CCCC(c2ccn[nH]2)C1)Nc1nc2c(s1)CCC2` (stereo not given) showed an INHIBITION of 83.2%. With `CC(Cn1cccn1)NC(=O)Cc1csc(C(C)C)n1` (stereo not given) the INHIBITION was 0.914%. `Cc1cc(C(=O)N2CCN(C(=O)CCC3CCCCC3)CC2)n(C)n1` was tested, and the INHIBITION was 56.5%. Work on `CCOCC(O)CN1CCN(C(=O)c2cc(Cl)ccc2F)CC1` (stereo not given) yielded an INHIBITION of -18%. Work on `c1ccc(Cn2cc(CNC3CCc4ncnn4C3)cn2)cc1` (stereo not given) yielded an INHIBITION of 39.5%. Molecule `CN1CCN(c2ncnc3c2CCN(c2ncc(F)cn2)CC3)CC1` has an INHIBITION of 24.9%. For `O=C([C@H]1COC[C@H]2CN(C3CCCC3)C[C@H]21)N1CCOCC1`, the INHIBITION was 74.7%. In the case of `Cc1noc(C(C)C)c1C(=O)NCc1ccc2c(c1)OCCO2`, the INHIBITION is reported as -28.4%. Molecule `Cc1cncc(C(=O)N2CC[C@@H]3[C@H]2CCC(=O)N3CCN(C)C)c1` has an INHIBITION of 29%. Work on `CC1=Nc2c(c(=O)[nH]n2C2CCCC2)C(c2ccc(C(=O)O)cc2)S1` (stereo not given) yielded an INHIBITION of 26.65%. In the case of `COCCN1CCC(NCc2cc(F)ccc2F)C1` (stereo not given), the INHIBITION is reported as -14%. Work on `COc1ccccc1OC1CCN(C(=O)CCCN2CCOCC2)CC1` yielded an INHIBITION of 23.8%. Work on `CS(=O)(=O)Cc1ccc(CNC(=O)N2CCC(C(N)=O)C2)cc1` (stereo not given) yielded an INHIBITION of 2.97%. Work on `CN1CCN(C(=O)c2cn3ccsc3n2)[C@H]2CS(=O)(=O)C[C@H]21` yielded an INHIBITION of 38.5%. `Cn1cc(NC(=O)N2CCC2c2ccccc2)ccc1=O` (stereo not given) gave an INHIBITION of 6.1%. In the case of `CS(=O)(=O)N1CCC(n2nnn(-c3ccccc3)c2=O)CC1`, the INHIBITION is reported as 2.7%. For `Cc1ccc(C2COCCN2C(=O)c2ccsc2)o1` (stereo not given), the INHIBITION was 3.77%. With `CC(C)Cc1cc(CN2C[C@@H]3CC[C@H]2CN(Cc2cscn2)C3)n[nH]1` the INHIBITION was 39.9%. Molecule `CCOC(=O)N1CCN(C(=O)c2sc(-c3ccccc3F)nc2C)CC1` has an INHIBITION of 39.9%. `CC(C)NC(=O)N1CCC(c2nnc3ccc(C(=O)N(C)C)cn23)C1` (stereo not given) was tested, and the INHIBITION was -7.24%. With `COc1cccc2cc(CNCc3ccnc(N(C)C)c3)oc12` the INHIBITION was -4.94%. Work on `CC(C)C(=O)N1CC[C@@H]2[C@H](CC1)N(Cc1cccnc1)CCS2(=O)=O` yielded an INHIBITION of -20.1%. `CCOCc1ccc(NC(=O)N2CCCC2c2nncn2C)cc1` (stereo not given) showed an INHIBITION of 43.7%. Molecule `c1ccc(COC[C@H]2CC[C@H]3[C@H](CCN3Cc3ccccn3)O2)nc1` has an INHIBITION of 50.9%. `N#Cc1cccc(OCc2ccoc2C(=O)N2CCCCC2)c1` showed an INHIBITION of -105%. For `Cn1cccc1C(=O)NC[C@]12COC[C@H]1CN(Cc1nccs1)C2`, the INHIBITION was -30.6%. `CC(=O)c1cccc(OC(C)C(=O)Nc2cnn(CCN(C)C)c2)c1` (stereo not given) was tested, and the INHIBITION was 34.2%. Molecule `CC(C)c1ccc(OCCC(=O)N2CCC(C(N)=O)CC2)cc1` has an INHIBITION of 32.2%. `Cc1cnn(CC2CN(Cc3nc(-c4ccsc4)no3)CCO2)c1` (stereo not given) gave an INHIBITION of 49.75%. Molecule `Nc1nccc(C2CCN(CCO)C2)n1` (stereo not given) has an INHIBITION of 15.5%. Molecule `CN1CCC(Cc2noc(-c3cccc(Oc4ncccn4)c3)n2)CC1` has an INHIBITION of -0.529%. In the case of `CC1CCN(C(=O)c2cc(NC(=O)c3ccccc3)n(C)n2)CC1`, the INHIBITION is reported as 26.4%. Work on `COc1cnc(N2CC(N3CCOCC3)C2)nc1-c1ccnn1C` yielded an INHIBITION of 41%. Molecule `c1ccc(COC2CCN(c3cncc(-n4cccn4)n3)CC2)cc1` has an INHIBITION of 53.5%.
